# Screening results as filed in PubChem.
# KCNQ2 block = rat KCNQ2 potassium channel inhibitors, primary screen, cell-based, CHO-K1, FluxOR thallium flux, B-score. Potassium voltage-gated channel subfamily KQT member 2 (Rattus norvegicus), O88943. 20 min; hits give low values. B-score at 10 µM. 310,000 compounds, 1.1% hits. AID 2156, 2009;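 active = fluorescence ratio B-score at most minus 3 library SDs, with starting brightness B-score within 2 library SDs, cut at about -5.5 in these data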
# KCNQ2 enhance = potentiators of rat KCNQ2 potassium channel; CHO-K1 KCNQ2, FluxOR thallium flux fluorescence; hits give high values; B-score at 10 µM; AID 2239, 2010; 310,000 compounds, 0.54% hits;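 active = fluorescence ratio B-score at least 3 SD of library B-scores, with initial fluorescence B-score within 3 of them, cut at about 5.3 in these data; same plate scores as AID 2156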;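 note: B-score of peak minus minimum over baseline fluorescence ratio after K+ and Tl+ stimulus; positive B-score means potentiation of KCNQ2 with more thallium influx and brighter signal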
# Kir21 confirm = mouse Kir2.1 channel blockers, retest, confirmation, cell-based, FluxOR thallium flux, duplicate | 2,300 compounds, 41% hits | Kir2.1-expressing cells, FluxOR thallium flux fluorescence; hits give low values | shares compounds with KCNQ2 enhance | AID 2032, 2009 | Tl flux remaining, % of negative control (hits give low values), % at 10 µM;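 active = Primary-screen hit whose thallium flux fell at least 3 control SD below untreated wells in both duplicates, with normal baseline fluorescence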;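 note: 0% = blank wells without stimulus and 100% = stimulated no-compound controls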
# HEK293 Tl flux = counter-screen for Kir2.1 inhibitors: effect in parental HEK293 cells. shares compounds with KCNQ2 enhance. FluxOR thallium flux fluorescence; 0% = unstimulated blank wells. FluxOR signal as % of negative control (100 = no effect), % at 10 µM. 2,300 compounds, 19% hits. AID 2105;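 active = dye signal at least 3 control SD above or below untreated wells in both duplicates, raw fluorescence within 3, either direction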;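 note: percent is based on the flux ratio of peak minus minimum fluorescence over baseline F0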
# CHO-K1 Tl ctr = nonspecific thallium flux increase in parental CHO-K1, confirmation, counter-screen for KCNQ2 potentiator project, cell-based, FluxOR thallium flux, duplicate. AID 2282, 2010. 1,200 compounds, 43% hits. shares compounds with KCNQ2 enhance. activity increase over 3SD of controls, % at 10 µM. parental CHO-K1 cells, FluxOR thallium flux fluorescence; zero = vehicle mean+3SD, 100% = vehicle-minus-blank window;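 active = signal rise of at least 3 SD above the untreated control mean, in both duplicate wells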;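 note: counter screen of KCNQ2 potentiator hits so any rise reflects channel-independent effects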
# KCNQ1 sel pot = human KCNQ1 channel potentiation off-target, confirmation, selectivity assay for KCNQ2 potentiator project, cell-based, CHO, FluxOR thallium flux; shares compounds with KCNQ2 enhance; CHO KCNQ1 stable, FluxOR thallium flux fluorescence; beyond 3SD, as % of vehicle-control signal; activation over 3SD threshold, % at 10 µM; 1,200 compounds, 28% hits;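 active = fluorescence ratio rise of at least 3 SD of vehicle wells above their mean, in both replicate wells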;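 note: 0% = vehicle mean plus 3 SD and 100% = vehicle minus unstimulated blank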
# Target sequence (P51787 whole entry, looked up): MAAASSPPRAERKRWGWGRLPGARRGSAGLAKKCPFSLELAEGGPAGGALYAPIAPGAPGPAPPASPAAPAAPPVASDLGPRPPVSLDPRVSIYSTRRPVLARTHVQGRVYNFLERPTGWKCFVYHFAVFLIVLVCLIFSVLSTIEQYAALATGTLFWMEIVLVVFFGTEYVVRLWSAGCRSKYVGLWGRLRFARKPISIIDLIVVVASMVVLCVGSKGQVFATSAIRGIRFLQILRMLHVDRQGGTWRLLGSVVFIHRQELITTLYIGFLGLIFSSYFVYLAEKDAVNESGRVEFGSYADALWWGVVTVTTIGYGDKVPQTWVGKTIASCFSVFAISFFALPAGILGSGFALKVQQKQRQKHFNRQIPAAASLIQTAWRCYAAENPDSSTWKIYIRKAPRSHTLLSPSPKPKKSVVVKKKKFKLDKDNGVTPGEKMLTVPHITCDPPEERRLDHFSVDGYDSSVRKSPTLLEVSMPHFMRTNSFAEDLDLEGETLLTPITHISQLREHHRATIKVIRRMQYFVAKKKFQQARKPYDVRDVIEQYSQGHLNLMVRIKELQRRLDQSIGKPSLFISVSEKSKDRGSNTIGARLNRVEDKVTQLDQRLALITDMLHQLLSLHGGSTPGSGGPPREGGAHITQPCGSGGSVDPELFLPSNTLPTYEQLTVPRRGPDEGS
# KCNQ2 pot confirm = rat KCNQ2 channel potentiators, confirmation, cell-based, CHO, FluxOR thallium flux, duplicate; AID 2287, 2010; 1,200 compounds, 68% hits; shares compounds with KCNQ2 enhance; potentiation, less the hit threshold, % at 10 µM; CHO-KCNQ2 cells, FluxOR thallium flux fluorescence;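 active = fluorescence ratio rising 3 SD or more over the vehicle control mean in both replicates, plus primary screen hit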;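 note: peak minus minimum thallium fluorescence divided by baseline after K/Tl stimulus; 0% = vehicle mean plus 3 SD and 100% = vehicle minus unstimulated blank difference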
# Kir2-1 sel = mouse Kir2.1 channel activation off-target, confirmation, selectivity assay for KCNQ2 potentiator project, cell-based, HEK293, FluxOR thallium flux | shares compounds with KCNQ2 enhance | HEK293 Kir2.1, FluxOR thallium flux fluorescence | activity over 3SD threshold, % at 10 µM | 1,200 compounds, 2% hits | AID 2345, 2010;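 active = fluorescence ratio rise of at least 3 SD above the vehicle-control mean, seen in both replicates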;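 note: 0% = vehicle mean plus 3 SD and 100% = vehicle minus no-stimulus blank window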
# KCNQ2 W236L pot = potentiators of retigabine-insensitive KCNQ2 W236L, mechanism study for KCNQ2 potentiator project, cell-based, rat KCNQ2 W236L, CHO, automated patch clamp | shares compounds with KCNQ2 enhance | automated patch clamp current | current increase over 3SD of negative controls (%), hits give high values, % at 25 µM | 940 compounds, 10% hits;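 active = current increase at least 3 SD of the untreated controls above them in both duplicate recordings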
# Active calls of the source: *; i = inactive; / = not tested or not shown. This is a sample that favours compounds with a hit; in the whole collection about 1.6% have one here.
SMILES,KCNQ2 block,KCNQ2 enhance,Kir21 confirm,HEK293 Tl flux,others
COc1ccc2[nH]c3c(c2c1)CCN1C(=O)N([C@@H](C)C(=O)NCc2ccc(F)cc2)C(=O)[C@]31C,i,/,/,/,
Cc1occc1C(=O)NNC(=O)COc1ccc(Br)cc1Br,i,/,/,/,
O=C(Nc1ccccc1NC(=O)c1csnn1)c1csnn1,i,/,/,/,
CCOc1ccc(NC(=O)CCCNC(=O)Cn2cnc3sc(C)c(C)c3c2=O)cc1,i,1.9,/,/,
Cc1ccc2sc(N(CCCN(C)C)C(=O)c3ccc(Br)s3)nc2c1C,i,/,/,/,
COc1cc([N+](=O)[O-])cc(/C=N/NC(=O)C(C)Nc2cccc3ccccc23)c1O (centres undefined),i,0.91,/,/,
CC(C)c1nnc(NC(=O)C2CCCN2C(=O)Nc2cccc(Cl)c2)s1 (centres undefined),i,1.4,/,/,
CC(C)c1ccc(NC2CCCN(C(=O)CC3CCCC3)C2)cc1 (centres undefined),i,/,/,/,
Cc1ccccc1OC(C)C(=O)NCCC1=CCCCC1 (centres undefined),-5.9*,-5.9,38%*,i,
COC(=O)c1ccc(C(=O)NC(=S)Nc2nc3c(s2)CCCC3)cc1,i,7.3*,i,i,CHO-K1 Tl ctr=83*;KCNQ1 sel pot=-7;KCNQ2 pot confirm=-8;Kir2-1 sel=-42;KCNQ2 W236L pot=i
COc1ccc(NC(=O)CN2C(=O)NC3(CCCC3)C2=O)c(OC)c1,i,/,/,/,
CCN1C(=NCCc2ccccn2)N[C@@H](c2cccc(F)c2)C(C(=O)OC)=C1C,i,0.23,/,/,
CCn1nc(NC(=O)C(C)(C)C)c2cc3cccc(C)c3nc21,i,8.5*,i,i,CHO-K1 Tl ctr=20*;KCNQ1 sel pot=3.4*;KCNQ2 pot confirm=-81;Kir2-1 sel=-31;KCNQ2 W236L pot=i
Cc1ccc2c(c1)C(c1ccccc1)N(C(=O)c1ccc(Br)cc1)CC(=O)N2 (centres undefined),i,0.09,/,/,
CCN1CCN(C(=O)c2cnn3c(C(F)F)cc(-c4ccc(C)cc4)nc23)CC1,i,0.37,/,/,
CCn1c(COc2cccc(C)c2C)nnc1SCC(=O)Nc1cc(C)on1,i,0.56,/,/,
CC(=O)c1ccc(NC(=O)C(C)OC(=O)c2cccc(-n3cnnn3)c2)cc1 (centres undefined),i,0.27,/,/,
COCC(C)n1c(COc2ccccc2F)nnc1SCC(=O)Nc1oc(C)c2c(C)n[nH]c(=O)c12 (centres undefined),i,1.6,/,/,
Cc1occc1C(=O)Nc1cccc2ccccc12,i,11*,i,i,CHO-K1 Tl ctr=11*;KCNQ1 sel pot=-16;KCNQ2 pot confirm=56*;Kir2-1 sel=-38;KCNQ2 W236L pot=i
C1=C(c2ccco2)N2CCN=C2S1,i,0.6,/,/,
Cc1scc(C(=O)NNC(=S)NC(C)c2ccccc2)c1C (centres undefined),i,/,/,/,
OCCC1CN(Cc2cccc3nccnc23)CCN1Cc1ccc(F)cc1 (centres undefined),i,/,/,/,
Cn1c(COc2cccc3ccccc23)nnc1SCC(=O)OC1CCCCC1,i,/,/,/,
CCC(C(=O)N1CCN(c2ccccc2OC)CC1)c1ccccc1 (centres undefined),i,/,/,/,
CCSc1nnc(NC(=O)CC(C)C)s1,i,0.43,i,i,
SMILES,KCNQ2 block,KCNQ2 enhance,Kir21 confirm,HEK293 Tl flux,others
Cc1cc(C)cc(OCC(=O)OCC(=O)N(C)CC(=O)Nc2ccc(F)cc2)c1,i,8.3*,i,i,CHO-K1 Tl ctr=18*;KCNQ1 sel pot=-8;KCNQ2 pot confirm=19*;Kir2-1 sel=-36;KCNQ2 W236L pot=i
O=C(CC(=O)c1cc(Cl)ccc1O)c1ccccc1,i,5.3*,i,130%*,CHO-K1 Tl ctr=-5;KCNQ1 sel pot=-16;KCNQ2 pot confirm=-3;Kir2-1 sel=-14;KCNQ2 W236L pot=i
O=C(Nc1ccccc1C(=O)NC(Cc1ccccc1)C(=O)O)c1ccccc1 (centres undefined),i,/,/,/,
COC(=O)C1=C(C)N(CC2CC2)C(=O)N[C@H]1c1ccccc1,i,0.04,/,/,
CC(=O)Oc1cccc(Nc2ncnc3ccccc23)c1,i,/,/,/,
CC(C)NS(=O)(=O)c1ccc(Oc2ncc(C(F)(F)F)cc2Cl)cc1,i,/,/,/,
Cc1ccc(C2=NOC(C)(c3nnc(-c4cccc(Cl)c4)o3)C2)cc1 (centres undefined),i,/,/,/,
COc1ccc(CCNC(=O)C2CCC(C(C)(C)C)CC2)cc1OC (centres undefined),i,/,48%*,i,
CCOc1cc(CNCCSc2nnnn2C)cc(Br)c1OCc1ccccc1,i,/,/,/,
Cc1ccc(N2C(=O)c3ccccc3C2Nc2ccccc2)nc1 (centres undefined),i,/,/,/,
O=C1C=CC(=O)N1Cc1ccccc1,i,/,/,/,
Cc1nn2c(N)c(-c3ccccc3)cnc2c1-c1ccc(Cl)cc1,i,/,/,/,
COc1ccc(CC(=O)NC2CCSc3ccccc32)c(OC)c1 (centres undefined),i,/,72%*,i,
CN(CC(=O)Nc1cccc(F)c1)C(=O)c1cccc(S(=O)(=O)N2CC3(C)CC2CC(C)(C)C3)c1 (centres undefined),i,9.2*,i,i,CHO-K1 Tl ctr=92*;KCNQ1 sel pot=16*;KCNQ2 pot confirm=1.7*;Kir2-1 sel=-27;KCNQ2 W236L pot=i
CCOC(=O)C(=CNc1ccc(NC2=NCC(C)(C)S2)cc1)C(=O)OCC,i,/,58%*,i,
Cc1cc(N/N=C/c2ccccc2[N+](=O)[O-])nc(-n2nc(C)cc2C)n1,i,5.4*,i,i,CHO-K1 Tl ctr=-14;KCNQ1 sel pot=-33;KCNQ2 pot confirm=-6;Kir2-1 sel=-12
Cc1cc(C)c(S(=O)(=O)NCCc2ccccc2)c(C)c1,i,/,50%*,i,
CC(C)c1cccc(OCCCCN(C)C)c1,i,2.2,/,/,
O=C(Oc1c(CN2CCOCC2)cc(Cl)c2cccnc12)c1cccs1,i,/,/,/,
